Our source for the Potency values is PubChem BioAssay (Tox21).

SMILES strings stand for the structures. Results filed as inconclusive are left out. Where a call stands in place of a potency, no number is given. Active and inactive are the calls of the source. Calls follow the shape of the dose curve; as a rule, active = well fitted activation curve with a large enough effect in the repeat runs; inconclusive = weak or mixed curves; inactive = flat fitted curve, though single readings scatter.

A short description of the assay: A CellTox Green Cytotoxicity Assay to monitor cytotoxicity in HepG2 cells - 16 hour (AID 1224876). Also: nearly all actives have a fitted effect of over 45% in size. The following applies: CellTox Green fluorescence; series mostly up to 76.8 µM. The method, boiled down: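 HepG2 cells, 600/well, preincubated 5 h with CellTox Green dye, then exposed to Tox21 compounds in DMSO at 37 C for up to 40 h. Dead-cell DNA fluorescence read at the indicated time point.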
Consider `CCCOC(=O)Cc1ccc(OCC(=O)N(CC)CC)c(OC)c1`, for which the Potency result is “inactive”.

As to `O=C(Cl)C(Cl)Cl`, the Potency entry is “inactive”.

Turning to `CC[C@H](N)c1ccccc1`, the Potency result was “inactive”.

As to `CC(O)CCl` (stereo unspecified), the Potency result was “inactive”.

Take `CCCCCCCC(=O)Cl`: the Potency result is “inactive”.

As for `CCCCCCCCBr`, the Potency result is “inactive”.

As to `O=C(O)C(Cl)Br` (stereo unspecified), the Potency entry is “inactive”.

As for `COC1=CC(=O)O[C@@H](/C=C/c2ccccc2)C1`, the Potency entry was “inactive”.

Turning to `ClCCN1CCCC1`, the Potency entry was “inactive”.

Turning to `C=CC=O`, the Potency entry is “inactive”.

For `O=C(O)c1c(Cl)ccc2cc(Cl)cnc12`, the Potency entry was “inactive”.

Turning to `CS(=O)(=O)Cl`, the Potency result is “inactive”.

`CCOC(=O)CC(SP(=S)(OC)OC)C(=O)OCC` (stereo unspecified): the Potency result was “inactive”.

With `[O-][Br+2]([O-])O`, the Potency result is “inactive”.

In the case of `Cc1cccc2sc3nncn3c12`, the Potency result was “inactive”.

Consider `CN1C(=O)COc2c(C(=O)NC3CN4CCC3CC4)cc(Cl)cc21` (stereo unspecified), for which the Potency entry was “inactive”.

In the case of `CCN(CCO)CCO`, the Potency result is “inactive”.

For `CON(C)C(=O)Nc1ccc(Br)cc1`, the Potency result was “inactive”.

With `N=C(N)[Se]`, the Potency result was “inactive”.

Regarding `ClC1=C(Cl)C2(Cl)C(CBr)CC1(Cl)C2(Cl)Cl` (stereo unspecified), the Potency result is “inactive”.

Regarding `CN(C)CCN(C)C`, the Potency entry was “inactive”.

For `CC(C)(O)C(Cl)(Cl)Cl`, the Potency result was “inactive”.

Regarding `C/C(=N\NC(=O)Nc1cc(F)cc(F)c1)c1ncccc1C(=O)O`, the Potency entry is “inactive”.

As for `C1CN2CCC1CC2`, the Potency entry is “inactive”.

Take `CCOC1Oc2ccc(OS(C)(=O)=O)cc2C1(C)C` (stereo unspecified): the Potency result is “inactive”.

With `O=CCCl`, the Potency result was “inactive”.

Take `CC#Cc1cc(C)nc(Nc2ccccc2)n1`: the Potency entry was “inactive”.

For the molecule `CCOC(=O)CCl`, the Potency result was “inactive”.

Consider `CNC(=O)O/N=C(/CSC)C(C)(C)C`, for which the Potency result was “inactive”.

In the case of `CCOC(=O)Nc1cccc(OC(=O)Nc2ccccc2)c1`, the Potency result is “inactive”.

For the molecule `CCN[C@H](C)Cc1cccc(C(F)(F)F)c1`, the Potency entry is “inactive”.
